From PubChem BioAssay AID588335 (The Scripps Research Institute Molecular Screening Center, 2011)
Among all 360,000 compounds or so, about 4,500 (1.2%) were called active. The sample as a whole holds a higher share of actives than the screen did. Values without a mark were called inactive. No stated cut-off is given here; in the data, active means inhibition above about 30%; inactive means the rest.

Test: inhibition of GDH and TPI enzymes – biochemical, absorbance, full deck, artefact control for M. tuberculosis FBA inhibitor project, primary screen (AID 588335);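 further: 0% = DMSO wells and 100% = wells lacking the enzyme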
Conditions: GDH-TPI coupled enzyme counterscreen, NADH absorbance; at 4.8 µM; active compounds read high

Compound | inhibition
O=C(COC(=O)CCC(=O)c1cccs1)NCc1ccco1 | 5.96%
O=S(=O)(Cc1nnnn1-c1ccccc1)c1ccccc1 | -3.16%
Cc1ccc(S(=O)(=O)N2CCCCC2)cc1C(=O)N1CCN(CCO)CC1 | -15.1%
Cc1cccc(NS(=O)(=O)c2ccc(-c3cnc(C4CC4)o3)cc2)c1 | -5.68%
CCc1c(C)n([O-])c2c([n+]1=O)CCCCC2 | 6.72%
CC1(C(=O)NCc2ccc(F)c(F)c2)Cc2c(-c3ccc4c(c3)OCO4)ccnc2O1 (stereo not given) | 0%
CC(=O)N1C(=O)C2(Nc3ccccc3N2)c2ccccc21 | 34.1% (active)
Cn1c(=O)n(C)c2cc(CNc3ccc(N4CCOCC4)c(C(=O)O)c3)ccc21 | 8.39%
Cc1cc([N+](=O)[O-])c(-c2ccc(/C=N/n3cnnc3)o2)cc1Cl | 34.8% (active)
COc1cc(Cn2c3ccc(NC(=O)CC(C)c4ccccc4)cc3c(=O)n2C)ccc1F (stereo not given) | 4%
O=C(Nc1ccc(OCC(=O)N2CCOCC2)cc1)c1cc(F)c(F)cc1Cl | 6.18%
O=C(OCCN1C(=O)c2ccccc2C1=O)[C@@H]1CC(O)CN1S(=O)(=O)c1ccccc1[N+](=O)[O-] (stereo not given in full) | 3.16%
CN1C(=O)c2ccc(NC(=O)c3c(F)c(F)c(F)c(F)c3F)cc2C1=O | 10.2%
[O-][N+]12CCCCC1CCCC2CO (stereo not given) | -10.3%
Cn1c(-c2ccc(C(=O)c3ccccc3)s2)nc2ccccc21 | 38.1% (active)
CCC(=O)Oc1cccc(C(=O)Nc2ccc(-c3nnc(-c4ccco4)o3)cc2)c1 | 35.6% (active)
COc1ccccc1/C=C/C=N/n1c(-c2ccc(Cl)cc2Cl)n[nH]c1=S | 34.7% (active)
COc1ccc(C(=O)N2CCN(c3ncccn3)CC2)cc1S(=O)(=O)N1CCOCC1 | 3.64%
O=C1C=C(c2ccnc3cc(Cl)ccc23)C[C@@H](c2ccc3c(c2)OCO3)C1 | 1.34%
CCc1nnc(NS(=O)(=O)c2ccc(NC(=O)c3cccc(OC(F)(F)C(F)F)c3)cc2)s1 | -13%
COc1ccc(CN(C)C(=O)c2cc(-c3ccc(C)cc3C)nc3ccccc23)c(OC)c1OC | 0%
CCNC(=S)NNC(=O)c1ccc2ncccc2c1 | 7.57%
c1ccc(-c2csc(N3CCc4ccccc4C3)n2)cc1 | 2.71%

Compound | inhibition
Cc1ccc(NC(=O)c2nc[nH]c2C(=O)N2CCCCC2)c(C(=O)c2ccccc2)c1 | 16.6%
CCCCCCCC(=O)OC(CN1CCCCCC1)CN1CCCC1=O (stereo not given) | 4.02%
O=S(=O)(Nc1ccccc1)c1ccc(NS(=O)(=O)c2cccs2)cc1 | 14.9%
CCN(CC)c1ccc(/C=N/Nc2nc(C)cc(C)n2)c(O)c1 | 31.7% (active)
CCC(C)[C@H](NC(=O)N1c2ccccc2NC(=O)[C@@H]1C(C)C)C(=O)N[C@@H](Cc1ccccc1)C(=O)O (stereo not given in full) | 10.8%
CC(C)Oc1ccc(C2NC(=O)NC2=O)cc1 (stereo not given) | 1.41%
Nc1nc(Nc2ccccc2)nc(NCCO)c1[N+](=O)[O-] | 39.5% (active)
COc1ccc(C(=O)/C=C/c2ccc(-c3ccccc3)cc2)cc1CSCC(=O)O | 37.5% (active)
COc1cccc(C(=O)Nc2nnc(S(=O)(=O)N3CCCCC3)s2)c1 | 40.7% (active)
CCOC(=O)c1c(CC(C)C)csc1/N=C/C1=C(O)CCCC1=O | -3.83%
NC(=O)Cn1cc(C(=O)c2ccccc2F)c2ccccc21 | 1.25%
Cc1cc(-c2n[nH]c(=S)n2/N=C/C(Br)=C/c2ccccc2)n[nH]1 | 7.17%
Cn1c(SCC(=O)Nc2ccc(N3CCOCC3)cc2)nnc1C(F)(F)F | 2.16%
COc1ccc(C)cc1N(C(=O)Cn1nnc(-c2ccc(C)o2)n1)C(C(=O)NC1CCCC1)c1ccncc1 (stereo not given) | -13.4%
O=C(NCC1CCCO1)/C(=C/c1ccc(Cl)cc1)NC(=O)c1ccccc1 (stereo not given) | 0%
COCCN(CCOC)c1nc(N)c2c(N)nc3c(c2c1C#N)CC(=O)N3Cc1ccc(Cl)cc1 | 13.7%
COc1ccccc1CNC(=O)COn1nnc2ccc(S(=O)(=O)N3CCOCC3)cc21 | -5.57%
CC(=O)N1C(C)c2ccccc2C(C)(C)CC12CCCCC2 (stereo not given) | 4.51%
CC1CCCCC1NC(=O)COC(=O)Cc1ccc(Cl)cc1 (stereo not given) | 3.03%
Cc1ccc(-n2c(SCC(=O)NCCC3=CCCCC3)nc3n[nH]c(C)c3c2=N)cc1Cl | -1.52%
CCOC(=O)c1ccccc1NS(=O)(=O)c1c(C)nc2sccn2c1=O | 15%
CCCCN(C(=O)c1ccc2ccccc2c1)c1c(N)n(CCCC)c(=O)[nH]c1=O | 1.27%
O=C(COc1cc2oc(=O)c3c(c2cc1Cl)CCC3)NCCCN1CCOCC1 | 21.4%

Compound | inhibition
COc1ccccc1/C=C/C=N/NC(=O)CN1CCN(Cc2ccccc2)CC1 | 49.7% (active)
COCCCN1C(=O)C(=O)/C(=C(/O)c2ccc(S(=O)(=O)N3CCOCC3)cc2)C1c1ccc(F)cc1 (stereo not given) | 31% (active)
O=C1N=C(N2CCc3ccccc3C2)S/C1=C\c1ccc(O)cc1 | 33.1% (active)
O=C(/C=C/c1ccco1)Nc1ccc(Oc2ccccc2)cc1 | 38% (active)
O=C(CSc1nnc(-c2cccnc2)n1Cc1ccco1)c1ccc(Cl)c(Cl)c1 | -5.03%
COC(=O)c1sc2[nH]c(=S)n(N)c(=O)c2c1C | 31.6% (active)
N#CC1=C(N)N(c2ccc(F)cc2)C(=O)C1 | 4.15%
O=C1/C(=C\c2ccc3c(c2)OCO3)N2CCC1CC2 | 33.3% (active)
Cc1cc(C)cc(C(=O)NCC(=O)OCC(=O)N2CCCCC2)c1 | -3.76%
Cc1ccc(NC(=O)/C(=C/c2ccc([N+](=O)[O-])cc2)NC(=O)c2ccccc2)cc1 | 49.4% (active)
O=C(CSc1ccc(/C=N/NC(=O)c2cccc(F)c2)o1)Nc1ccccc1 | 33.1% (active)
CN1CCN(C(=O)/C(=C\c2cccs2)NC(=O)c2cccs2)CC1 | 30.9% (active)
COc1ccc(C2NCCCC2c2ccccc2)cc1 (stereo not given) | -3.45%
COc1cccc(C(=O)Nc2nnc(S(=O)(=O)N3CCOCC3)s2)c1 | 23.5%
COC(=O)c1[nH]c2ccc(Br)cc2c1NC(=O)Oc1ccccc1 | 8.96%
CN(Cc1c(F)cccc1Cl)C(=O)COC(=O)Cn1cnc2ccccc2c1=O | 7.14%
C=CC(COCc1ccccc1)N(Cc1ccccc1)S(=O)(=O)c1ccccc1Br (stereo not given) | 9.24%
CCOC(=O)c1cc(C)nc(S(C)(=O)=O)c1C#N | -4.82%
CCOC(=O)N1CCN(C(=O)CSc2nnc(-c3c[nH]c4ccccc34)n2CCOC)CC1 | 21.3%
CCC1CCCCN1S(=O)(=O)Cc1ccccc1Cl (stereo not given) | 0.61%
O=C(CCNC(=O)c1ccccc1Cl)NN=Cc1ccco1 | 10.8%
Cc1cc(=O)oc2c3c(cc(OCC(=O)NCCC(=O)N[C@@H](C)C(=O)O)c12)OC(C)(C)CC3 | 15.1%
O=C(NCc1ccccc1Cl)C1CCN(c2ncnc3c2nc2n3CCCCC2)CC1 | -11.1%

Compound | inhibition
C=CCOC(=O)C1=C(C)N=C2SCCC(=O)N2C1/C=C/c1ccccc1OC (stereo not given) | 6.07%
C/C(=N\NC(=O)c1cccc(N2CCCC2=O)c1)c1ccc(N)cc1 | 5.43%
Cc1ccccc1Nc1scc(-c2ccc(Br)cc2)[n+]1-c1ccccc1C | -1.89%
Nc1nc(NCCCN2CCOCC2)nc(Nc2ccccc2)c1[N+](=O)[O-] | 28.5%
O=C(Cn1cc2c(n1)CCCCC2)NCCN1CCOCC1 | -6.93%
COc1ccc(Br)cc1CN(C)CC(=O)Nc1cc(Cl)cc(Cl)c1 | -4.49%
CCOC(=O)[C@H]1CCC[C@@H](NS(=O)(=O)c2ccc(NC(C)=O)cc2)C1 | -3.39%
COc1ccccc1-n1ccnc(SCC(=O)NC2CCCCC2)c1=O | 7.32%
Cc1cccc(C)c1NC(=S)N(Cc1cccnc1)Cc1ccccc1Cl | 0.63%
COc1ccccc1C(=O)Nc1ccnn1C1CCN(C(=O)C(C)(C)C)CC1 | 2.52%
Cc1cccc(C(=O)OCC(=O)NCC(C)C)c1O | 2.88%
Cc1nc2ccc(S(=O)(=O)N(C)CC(=O)NC(C)c3ccccc3)cc2s1 (stereo not given) | 14.8%
COc1cc(C(=O)NN(CCC#N)C2=NS(=O)(=O)c3ccccc32)cc(OC)c1OC | 4.46%
CC(CNS(=O)(=O)c1ccc(Br)cc1)CN(C)C (stereo not given) | -2.58%
CN(C(=O)COC(=O)c1cc(=O)[nH]c2ccccc12)C1CCCCC1 | 10.5%
Cn1ccc(=Nc2ccc(NC(=O)c3ccc(N=c4ccn(C)c5ccc([N+](=O)[O-])cc45)cc3)cc2)cc1 | 13.7%
Cc1cccc(C(C)C)c1NC(=O)COC(=O)C1CC(=O)N(Cc2ccccc2)C1 (stereo not given) | -2.1%
O=C(Cc1ccccc1)Nc1cccc(C(=O)N/N=C/c2ccco2)c1 | 12.2%
COc1ccc2ccccc2c1CNCc1ccccn1 | -14.6%
O=C(NCCCN1CCCCC1)C1CCCN(c2ncnc3c2nc2n3CCCCC2)C1 (stereo not given) | -16.5%
CCn1c(SCC(=O)NCC2CCCO2)nc2ccccc21 (stereo not given) | -11%
